Experimental data from PubChem BioAssay (NCATS).
Results filed as inconclusive are left out. Active and inactive are the calls of the source. The call rests on the fitted dose curve; in most records, active means well fitted curve in the direction sought with a large enough effect; inconclusive means small, poorly fitted or top-dose-only effect, or another doubt; inactive means no such curve, though single readings can be large; an effect the other way counts as inactive or inconclusive.

Columns and labels:
[1] = target: Rap guanine nucleotide exchange factor 3 (Homo sapiens) (UniProt O95398); test: Confirmatory qHTS for antagonist of cAMP-regulated guanine nucleotide exchange factor 3 (EPAC1) (AID 1645880); further: nearly all actives have a fitted effect of over 55% in size; further: potency means the concentration at half of the fitted maximal effect
Sequence of Rap guanine nucleotide exchange factor 3 (Homo sapiens) (O95398 whole entry, looked up): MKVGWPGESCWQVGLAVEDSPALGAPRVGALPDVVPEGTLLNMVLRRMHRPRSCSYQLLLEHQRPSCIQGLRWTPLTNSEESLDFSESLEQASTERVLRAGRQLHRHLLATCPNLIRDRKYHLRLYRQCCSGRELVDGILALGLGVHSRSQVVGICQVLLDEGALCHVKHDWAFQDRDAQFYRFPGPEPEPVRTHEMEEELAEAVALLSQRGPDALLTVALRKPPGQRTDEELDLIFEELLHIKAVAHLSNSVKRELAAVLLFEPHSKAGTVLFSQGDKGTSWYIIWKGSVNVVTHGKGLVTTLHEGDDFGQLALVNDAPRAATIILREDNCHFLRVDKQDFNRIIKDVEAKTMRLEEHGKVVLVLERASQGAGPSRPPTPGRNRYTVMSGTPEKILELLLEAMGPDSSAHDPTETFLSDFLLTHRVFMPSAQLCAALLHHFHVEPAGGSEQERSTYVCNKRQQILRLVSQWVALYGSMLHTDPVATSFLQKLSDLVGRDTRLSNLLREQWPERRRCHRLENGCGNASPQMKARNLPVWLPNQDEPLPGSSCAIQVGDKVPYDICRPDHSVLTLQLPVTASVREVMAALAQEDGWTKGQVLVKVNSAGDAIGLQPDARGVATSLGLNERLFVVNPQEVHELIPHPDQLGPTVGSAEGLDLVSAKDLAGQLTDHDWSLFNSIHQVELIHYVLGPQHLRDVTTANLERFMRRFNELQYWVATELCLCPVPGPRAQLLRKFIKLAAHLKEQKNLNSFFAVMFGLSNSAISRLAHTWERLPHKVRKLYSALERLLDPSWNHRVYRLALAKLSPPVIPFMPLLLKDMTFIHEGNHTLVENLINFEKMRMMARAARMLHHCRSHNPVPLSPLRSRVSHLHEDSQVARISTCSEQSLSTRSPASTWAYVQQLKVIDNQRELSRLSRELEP
In short: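 Released BODIPY-GDP fluoresces less than Rap1-bound BODIPY-GDP; the signal is followed at 480/540 nm at 5-min intervals over 30 min, after 5 min at room temperature. Reactions contain 100 nM EPAC1, 250 nM RAP1B-BODIPY-GDP and 50 uM GDP; results are normalized to ATA and DMSO.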

[2] = target: Rap guanine nucleotide exchange factor 3 (Homo sapiens) (UniProt O95398); test: Confirmatory qHTS for agonist of cAMP-regulated guanine nucleotide exchange factor 3 (EPAC1) (AID 1645881);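 further: EPAC1 catalysed release of BODIPY-GDP from Rap1B seen as fluorescence loss; 100% = effect of cAMP agonist control; nearly all actives have a fitted effect of over 75% in size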
[3] = target: Rap guanine nucleotide exchange factor 4 (Homo sapiens) (UniProt Q8WZA2); test: Confirmatory qHTS for agonist of cAMP-regulated guanine nucleotide exchange factor 4 (EPAC2) (AID 1645884);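 further: nucleotide exchange releases bodipy-GDP from Rap1 and this lowers its fluorescence; nearly all actives have a fitted effect of over 65% in size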; further: potency means the concentration at half of the fitted maximal effect; on activation: on the % scale 0 is the no-effect control and ±100 the full control effect
Sequence of Rap guanine nucleotide exchange factor 4 (Homo sapiens) (Q8WZA2 whole entry, looked up): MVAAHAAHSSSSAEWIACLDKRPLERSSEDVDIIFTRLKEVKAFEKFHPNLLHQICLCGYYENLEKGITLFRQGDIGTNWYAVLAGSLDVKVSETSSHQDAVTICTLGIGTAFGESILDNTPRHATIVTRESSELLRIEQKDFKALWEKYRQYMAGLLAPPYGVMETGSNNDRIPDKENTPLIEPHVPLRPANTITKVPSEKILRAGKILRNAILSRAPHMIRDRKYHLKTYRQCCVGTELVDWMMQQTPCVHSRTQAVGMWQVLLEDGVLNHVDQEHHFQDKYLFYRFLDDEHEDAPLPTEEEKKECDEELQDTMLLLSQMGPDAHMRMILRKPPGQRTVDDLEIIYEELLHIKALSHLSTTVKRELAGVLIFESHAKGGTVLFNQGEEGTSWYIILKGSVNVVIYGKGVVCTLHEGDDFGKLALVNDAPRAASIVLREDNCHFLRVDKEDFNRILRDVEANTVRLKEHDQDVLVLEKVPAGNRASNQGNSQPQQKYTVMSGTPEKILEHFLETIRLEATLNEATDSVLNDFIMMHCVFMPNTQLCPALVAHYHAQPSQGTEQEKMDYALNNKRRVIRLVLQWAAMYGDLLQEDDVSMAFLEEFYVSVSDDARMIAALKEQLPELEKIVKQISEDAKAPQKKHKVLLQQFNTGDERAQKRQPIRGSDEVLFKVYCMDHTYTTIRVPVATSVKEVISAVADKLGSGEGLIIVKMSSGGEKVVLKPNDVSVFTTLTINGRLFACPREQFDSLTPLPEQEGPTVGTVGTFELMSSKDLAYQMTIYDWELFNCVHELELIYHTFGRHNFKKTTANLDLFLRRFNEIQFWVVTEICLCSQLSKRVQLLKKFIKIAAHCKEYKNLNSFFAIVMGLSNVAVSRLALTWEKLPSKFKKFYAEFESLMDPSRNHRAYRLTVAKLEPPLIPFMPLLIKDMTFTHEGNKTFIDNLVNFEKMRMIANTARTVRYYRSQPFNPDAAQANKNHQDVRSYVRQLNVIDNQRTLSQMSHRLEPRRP

[4] = target: Rap guanine nucleotide exchange factor 4 (Homo sapiens) (UniProt Q8WZA2); test: Confirmatory qHTS for antagonist of cAMP-regulated guanine nucleotide exchange factor 4 (EPAC2) (AID 1645885); further: on the % scale 0 is the no-effect control and ±100 the full control effect; nearly all actives have a fitted effect of over 25% in size
[5] = target: Rap guanine nucleotide exchange factor 3 (Homo sapiens) (UniProt O95398); test: Counterscreen qHTS for agonist of cAMP-regulated guanine nucleotide exchange factor 3 (EPAC1) (AID 1645889); further: nearly all actives have a fitted effect of over 40% in size; further: potency means the concentration at half of the fitted maximal effect; on activation: % of control where 0% means no effect
In short: (§1)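 Rap1B–BODIPY-GDP (250 nM) with 50 uM GDP; compounds pin-transferred to 9.74 nM–152 uM final (activator) or from 7.32 nM upwards (inhibitor). Fluorescence Ex/Em 480/540 nm read at 5 and 30 min, then after adding cAMP or buffer, at room temperature.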

[6] = target: Rap guanine nucleotide exchange factor 3 (Homo sapiens) (UniProt O95398); test: Counterscreen qHTS for antagonist of cAMP-regulated guanine nucleotide exchange factor 3 (EPAC1) (AID 1645888); further: % of control where 0% means no effect
In short: as §1

[7] = target: Cytochrome P450 3A4 (Homo sapiens) (UniProt P08684); test: qHTS Assay for Activators of Cytochrome P450 3A4 (AID 885); further: nearly all actives have a fitted effect of over 65% in size
Sequence of Cytochrome P450 3A4 (Homo sapiens) (P08684 whole entry, looked up): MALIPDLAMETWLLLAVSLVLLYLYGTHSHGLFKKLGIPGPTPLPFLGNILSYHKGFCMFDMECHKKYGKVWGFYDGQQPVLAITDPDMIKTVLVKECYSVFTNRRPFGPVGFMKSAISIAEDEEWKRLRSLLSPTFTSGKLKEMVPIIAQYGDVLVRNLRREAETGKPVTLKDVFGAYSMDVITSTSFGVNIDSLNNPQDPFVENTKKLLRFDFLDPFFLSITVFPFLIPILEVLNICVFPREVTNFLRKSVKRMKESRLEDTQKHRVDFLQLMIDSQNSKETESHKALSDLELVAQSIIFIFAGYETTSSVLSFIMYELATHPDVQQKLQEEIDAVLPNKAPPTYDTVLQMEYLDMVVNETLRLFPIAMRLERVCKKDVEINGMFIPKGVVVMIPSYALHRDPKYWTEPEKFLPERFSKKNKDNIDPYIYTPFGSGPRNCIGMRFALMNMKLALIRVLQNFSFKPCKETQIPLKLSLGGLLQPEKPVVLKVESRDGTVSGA
In short: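 Using 20nM recombinant human CYP3A4 in potassium phosphate (200mM), substrate Luciferin-PPXE at 25uM, luminescent luciferin detection followed a 60-min RT NADPH reaction; data scaled to 57 uM ketoconazole.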

[8] = Confirmation and Secondary Assay for Modulators of Hemoglobin Beta Chain Splicing at IVS2 654 locus (AID 910);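 further: HeLa cells stably carrying EGFP split by mutant beta-globin IVS2-654 intron; % of control where 0% means no effect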
In short: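 HeLa cells stably expressing EGFP interrupted by β-globin IVS2-654 intron, seeded overnight in Opti-MEM/2% FCS, then treated 2 days at 37 °C. Restored splicing read as total peak GFP intensity per well by laser scanning cytometry (488 nm excitation, 500–520 nm emission); 500 nM antisense PNA as control.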

[9] = Confirmation and Secondary Assay for Modulators of Hemoglobin Beta Chain Splicing at IVS2 705 locus (AID 930);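 further: HeLa cells stably expressing the EGFP-705 splicing reporter; GFP fluorescence per well restored by corrected splicing of the IVS2-705 intron in EGFP; series mostly up to about 46 µM; % of control where 0% means no effect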
In short: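 HeLa EGFP-705 reporter; 500 cells/well, o/n 37C 5% CO2; cpd 2 d; 488 ex/500-520 em laser scan; total peak GFP intensity/well. Ref: 500 nM […] antisense PNA.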

[10] = target: Ubiquitin carboxyl-terminal hydrolase 1 (Homo sapiens) (UniProt O94782); test: Inhibitors of USP1/UAF1: Pilot qHTS (AID 504865); further: potency means the concentration at half of the fitted maximal effect; nearly all actives have a fitted effect of over 35% in size
Sequence of Ubiquitin carboxyl-terminal hydrolase 1 (Homo sapiens) (O94782 whole entry, looked up): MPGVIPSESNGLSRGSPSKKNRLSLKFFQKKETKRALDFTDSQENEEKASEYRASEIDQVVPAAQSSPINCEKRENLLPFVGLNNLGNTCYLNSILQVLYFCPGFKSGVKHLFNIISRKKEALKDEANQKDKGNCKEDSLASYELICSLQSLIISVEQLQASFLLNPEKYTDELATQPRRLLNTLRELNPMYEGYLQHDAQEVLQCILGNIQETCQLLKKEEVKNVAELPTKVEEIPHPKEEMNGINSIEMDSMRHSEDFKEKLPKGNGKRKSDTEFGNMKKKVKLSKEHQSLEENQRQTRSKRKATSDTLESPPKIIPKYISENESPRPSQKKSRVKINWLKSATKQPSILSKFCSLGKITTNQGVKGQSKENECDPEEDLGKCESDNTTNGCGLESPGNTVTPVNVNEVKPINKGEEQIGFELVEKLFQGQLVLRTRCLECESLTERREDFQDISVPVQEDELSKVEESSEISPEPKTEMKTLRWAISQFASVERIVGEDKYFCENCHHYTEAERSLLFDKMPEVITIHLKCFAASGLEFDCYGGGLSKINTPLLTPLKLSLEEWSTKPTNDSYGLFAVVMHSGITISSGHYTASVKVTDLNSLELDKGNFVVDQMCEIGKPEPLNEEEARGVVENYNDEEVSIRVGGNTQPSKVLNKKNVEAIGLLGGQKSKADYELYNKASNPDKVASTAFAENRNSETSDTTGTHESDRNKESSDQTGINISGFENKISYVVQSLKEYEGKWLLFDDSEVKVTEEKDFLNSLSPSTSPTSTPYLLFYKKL
In short: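 USP1/UAF1 complex at 1 nM preincubated 15 min at room temperature with compound, then Ub-Rho substrate added at 150 nM final. Fluorescence (480/540 nm) read kinetically in 50 mM HEPES pH 7.8, 0.5 mM EDTA, 1 mM TCEP, 0.1 mg/ml BSA, 0.01% Tween-20.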

[11] = target: Glutathione peroxidase 1 (Homo sapiens) (UniProt P07203); test: Primary qHTS Assay for Inhibitors of Recombinant Selenoprotein Glutathione Peroxidase 1 (GPX1) (AID 1845191); further: on the % scale 0 is the no-effect control and ±100 the full control effect; nearly all actives have a fitted effect of over 65% in size
Sequence of Glutathione peroxidase 1 (Homo sapiens) (P07203 whole entry, looked up): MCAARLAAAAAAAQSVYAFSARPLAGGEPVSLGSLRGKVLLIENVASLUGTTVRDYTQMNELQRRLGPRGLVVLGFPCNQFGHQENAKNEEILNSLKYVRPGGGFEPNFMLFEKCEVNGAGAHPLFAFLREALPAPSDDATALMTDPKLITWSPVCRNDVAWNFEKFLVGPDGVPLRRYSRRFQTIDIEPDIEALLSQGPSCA
In short: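 GR-coupled readout: NADPH consumption tracked by fluorescence, ex 340/em 450 nm, at t=0 and after 15 min at RT. Final mix 10 nM GPX1, 1 mM GSH, 0.5 mM CHP, 0.5 mM NADPH, 100 nM GR, 0.01% BSA, following 30 min enzyme–compound preincubation.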

[12] = target: Tumor susceptibility gene 101 protein (Homo sapiens) (UniProt Q99816); test: qHTS Assay for Iinhibitors of HIV-1 Budding by Blocking the Interaction of PTAP/TSG101: Hit Validation (AID 651600); further: potency means the concentration at half of the fitted maximal effect; nearly all actives have a fitted effect of over 70% in size
Sequence of Tumor susceptibility gene 101 protein (Homo sapiens) (Q99816 whole entry, looked up, the tested form may be a part): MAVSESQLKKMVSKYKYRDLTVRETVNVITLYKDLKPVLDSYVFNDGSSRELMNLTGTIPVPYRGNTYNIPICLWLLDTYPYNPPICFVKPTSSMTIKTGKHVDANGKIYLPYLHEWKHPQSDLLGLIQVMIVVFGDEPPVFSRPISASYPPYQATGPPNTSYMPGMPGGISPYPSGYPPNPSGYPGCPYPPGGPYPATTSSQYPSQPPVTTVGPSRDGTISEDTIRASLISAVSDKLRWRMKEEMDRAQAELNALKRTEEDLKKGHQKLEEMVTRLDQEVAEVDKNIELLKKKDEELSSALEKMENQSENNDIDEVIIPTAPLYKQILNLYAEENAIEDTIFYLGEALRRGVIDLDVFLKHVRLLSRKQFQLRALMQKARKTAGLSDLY
In short: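 Fluorescence polarization binding assay: Tsg101 binding domain (10 uM) mixed with compounds and FITC-labeled PTAP peptide (50 nM) in HEPES pH 7.5, 0.15 M NaCl, 0.01% Tween 20, EDTA, TCEP; 20 min at r.t.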

CCC(=NCCCO)c1c(O)n(-c2ccc(OC)cc2)c(=O)[nH]c1=O
inactive: Potency [1] | Potency [2] | activation [3] 2.6% [at 17.1 µM, percent relative to cAMP agonist control] | activity change, negative = inhibition [4] -12.3% [at 12.7 µM] | activation [5] -4.42% [at 30.8 µM]

Cc1ccc(-n2c(O)c(/C=C/C=Nc3ccccc3)c(=O)[nH]c2=O)cc1
inactive: Potency [1] | Potency [2] | Potency [3] | outcome [6]
active: Potency [5] 44.7 µM

CC(C)=CCCC1(C)C=Cc2c(O)c3c(c(CC=C(C)C)c2O1)OC12C(=CC4CC1C(C)(C)OC2(C/C=C(/C)C(=O)O)C4=O)C3=O (stereo not drawn)
inactive: Potency [7] | Potency [8] | Potency [9] | Potency [2] | Potency [3] | Potency [11]
active: Potency [10] 20 µM | Potency [1] 19.8 µM

CCn1c(O)c(C=Nc2ccc(N3CCOCC3)cc2)c(=O)n(CC)c1=S
inactive: Potency [1] | Potency [2] | Potency [4] | outcome [6]
active: Potency [12] 9.19 µM | Potency [3] 112 µM

O=[N+]([O-])c1ccc(N2CCOCC2)c2c1no[n+]2[O-]
inactive: Potency [2] | Potency [3] | Potency [5]
active: Potency [1] 47.8 µM
